Compound activity: PubChem, National Center for Advancing Translational Sciences (NCATS)
A selection: hits, their analogues and other compounds. The true share with any hit is near 7.3%.
Tau fibril ThT: blocks human tau fibril formation measured by thioflavin T; recombinant tau K18 P301L, heparin-induced fibrillization, ThT fluorescence; Potency, µM (doses to about 57.4 µM), for inactives: at the highest dose activity, negative = inhibition, most hits filed as inhibitors; 270,000 compounds, 2.1% hits; AID 1460; note: nearly all actives have a fitted effect of over 55% in size
Target sequence (P10636 561-689 P618L limits assumed): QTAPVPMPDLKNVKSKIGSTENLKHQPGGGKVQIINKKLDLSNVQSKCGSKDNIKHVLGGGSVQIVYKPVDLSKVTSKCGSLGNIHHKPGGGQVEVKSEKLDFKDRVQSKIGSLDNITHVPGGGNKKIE
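Tau K18 P301L fragment (15 uM unlabeled plus 0.24 uM Alexa 594-labeled) in 100 mM sodium acetate pH 7 with compound, fibrillization induced by 20 uM heparin for 6 hr at 37 C. Thioflavin T (30 uM) added, fluorescence read after 1 hr (ex 450, em 510 nm).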
Gal4-VP16 FLuc: inhibits Gal4-VP16 luciferase reporter, ROR gamma counter-screen | Drosophila S2 Gal4-VP16 UAS-luciferase, luminescence, 20 h | Potency, µM (highest dose often 53.6 µM), without a hit: at the top dose activity, negative = inhibition, most hits filed as inhibitors | 310,000 compounds, 3.5% hits;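 note: Gal4-VP16 expression switched on by copper sulfate through the metallothionein promoter; nearly all actives have a fitted effect of over 50% in size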
RORgamma inh: inhibitors of mouse ROR gamma transcriptional activity; P51450; Drosophila S2 Gal4-RORgamma UAS-luciferase reporter, 20 h; Potency, µM (top dose mostly 53.6 µM), inactives show at the top dose activity change, negative = inhibition, usual class: inhibitors; 310,000 compounds, 5.4% hits; note: nearly all actives have a fitted effect of over 60% in size
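Drosophila S2 cells stably expressing Gal4-DBD/mouse RORγ fusion under metallothionein promoter plus UAS-luciferase; compound 1 h, then 700 uM CuSO4 induction for 20 h at ambient temperature; inhibition read as reduced luminescence.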
Tau fluor counter: counter-screen for tau fibril formation inhibitors | tau K18 P301L Alexa594 fluorescence, heparin fibrillization | Potency, µM (series often up to 57.7 µM), without a hit: at the top dose activity change, negative = decrease | 280,000 compounds, 0.93% hits | AID 1463; note: nearly all actives have a fitted effect of over 55% in size
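Human tau K18 P301L (15 uM unlabeled, 0.24 uM Alexa 594-labeled) in 100 mM sodium acetate pH 7 with 20 uM heparin, 6 hr at 37 C. ThT 30 uM added, 1 hr ambient; Alexa 594 FP and total fluorescence read at 555/632 nm.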
Tau fibril FP: blocks human tau fibril formation measured by polarization | P10636 | K18 P301L tau heparin fibrillization, Alexa594 FP, 6 h | Potency, µM (series often up to 57.7 µM), inactives show at the top dose activity, negative = inhibition, actives largely listed as inhibitors | 280,000 compounds, 0.39% hits | AID 1468; note: nearly all actives have a fitted effect of over 55% in size
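Compound effects on tau fibrillization are measured by Alexa 594 fluorescence polarization (ex 555, em 632 nm). K18 P301L tau is used at 15 uM with 0.24 uM labeled tracer, and 20 uM heparin induces aggregation over 6 hr at 37 C.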
The depositor's hits bear a star; ? = inconclusive; nt = no result given; [ ] = remark or other dose. Calls come from the whole dose curve; as a rule, active = well fitted curve in the direction sought with a large enough effect; inconclusive = small, poorly fitted or top-dose-only effect, or another doubt; inactive = no such curve, though single readings can be large; an effect the other way counts as inactive or inconclusive. % is set by controls: 0 for no effect and ±100 for the full control effect; potency is the fitted concentration of half-maximal effect.

SMILES	Tau fibril ThT	Gal4-VP16 FLuc	RORgamma inh	Tau fluor counter	Tau fibril FP
Cc1ccc(/C=N/n2c(-c3cccc(Cl)c3)n[nH]c2=S)o1	-15%	?	5µM*	-27%	7%
Cc1cccc2sc(NNC(=O)C3COc4ccccc4O3)nc12 (configuration not stated)	?	11µM*	6.3µM*	-26%	-4%
CC[C@H](C)[C@H](NC(=O)[C@@H](NC(=O)[C@@H](CC(=O)NO)Cc1ccccc1)[C@@H](C)CC)C(=O)O	nt	-10%	11%	nt	nt
O=C(Nc1cccnc1)c1ccc(Cl)c(S(=O)(=O)N2CCCC2)c1	nt	-2%	?	nt	nt
O=C1C=C[C@@H](O)[C@@H]2[C@H]3C(=O)N(c4ccc(F)cc4F)C(=O)[C@@H]3CC[C@@H]12	-12%[11.5 µM]	0%[10 µM]	-10%[10 µM]	2%[11.6 µM]	6%[11.6 µM]
COc1ccc(CNC(=S)Nc2ccc(F)c(Cl)c2)cc1OC	3%	-8%	11µM*	-24%	-14%
O=C(CNc1ccc(Br)cc1)NNC1=NCCC1	-6%	7.1µM*	5.6µM*	-7%	-2%
COc1ccc(NC(=S)N/N=C/c2ccc(F)c(F)c2)cc1	?	5µM*	3.2µM*	-28%	-2%
CCC(=O)c1cc(F)c(N2CCN(C(=O)Cc3ccccc3)CC2)cc1C	-30%	13µM*	11%	-11%	0%
Nc1c(C(=O)c2ccccc2O)cnn1-c1ccc(S(=O)(=O)N2CCOCC2)cc1[N+](=O)[O-]	?	13%	14%	-20%	-3%
O=C(C[n+]1ccc(C(=O)N/N=C/c2ccc(O)cc2)cc1)c1ccccc1	8.9µM*	3%	-27%	?	-16%
S=C1NCN(C2CCCCC2)CN1Cc1ccccc1	2%	3.5µM*	1.8µM*	-1%	-7%
CCc1cc2c3c(c1)C(C)CC(C)(C)N3C(=O)/C2=C1\SC(=O)NC1=O (configuration not stated)	14µM*	-3%	29%	?	3%
Cn1c(=O)c2sccc2n2c(CCC(=O)NCc3ccc(F)cc3)nnc12	-1%	nt	nt	-4%	-4%
O=C(NNC(=S)NC1CCCCC1)c1cccs1	-15%	-26%	?	-15%	-6%
O=C(O)c1cccc(CSc2nnc(-c3ccc(Cl)cc3)o2)c1	nt	0.79µM*	?	nt	nt
COc1ccc(C2=CSC3=NNC4(CCCCC4)NN23)cc1	22µM*	9%	-12%	-26%	0%
Cc1ccc(Cl)cc1NC(=S)N1CCCCCC1	nt	?	10µM*	nt	nt
Fc1ccc(N=c2ssnc2Cl)c(F)c1	14µM*	?	?	-15%	?
CCCc1ccc(-c2cc(C(=O)NCCc3ccc(S(N)(=O)=O)cc3)c3ccccc3n2)cc1	9%	-11%	36%	-18%	0%
O=C(Cc1ccc([N+](=O)[O-])cc1)N/N=C/c1ccc([N+](=O)[O-])o1	?	?	-22%	-24%	2%
O=C(O)CSc1c(-c2ccccc2)c2cc(Cl)ccc2[nH]c1=O	1%	?	?	0%	?
N#CC1=C(S)N(c2ccccc2)C2(CCCCC2)NC1=O	?	?	13µM*	-19%	?
COC(=O)c1sc(NC(=O)C(C)C)c(C(=O)OC)c1C	-2%	1%	?	-1%	4%
CCOc1cccc(-c2cc(C(=O)N/N=C/c3ccc(OC)c(CN4CCOCC4)c3)c3ccccc3n2)c1	-5%	?	16µM*	-29%	-8%
Cc1cc(C)c2c(CC(=O)Nc3ccc(S(=O)(=O)N4CCCC(C)C4)cc3)coc2c1 (configuration not stated)	12%	nt	nt	?	14µM*
Cc1ccccc1NS(=O)(=O)c1ccc2[nH]cc(C(=O)N3CCCC3)c(=O)c2c1	1%	nt	nt	-3%	-1%
